# Test results as given in paper PMC12820563, “FoxP3 forms a head-to-head dimer in vivo and stabilizes its multimerization on adjacent microsatellites”.
# The full ranking holds about 16,000 sequences; the median of “rpm ratio (pull-down/input)” is about 0.94, and the highest 2% start at about 1.7. The sample holds the highest values, similar sequences and a random draw of the others, so the mix is not that of the screen.
# Target: T1, MBP-FoxP1dN (Mus musculus, UniProt P58462 326-579)
# T1 sequence: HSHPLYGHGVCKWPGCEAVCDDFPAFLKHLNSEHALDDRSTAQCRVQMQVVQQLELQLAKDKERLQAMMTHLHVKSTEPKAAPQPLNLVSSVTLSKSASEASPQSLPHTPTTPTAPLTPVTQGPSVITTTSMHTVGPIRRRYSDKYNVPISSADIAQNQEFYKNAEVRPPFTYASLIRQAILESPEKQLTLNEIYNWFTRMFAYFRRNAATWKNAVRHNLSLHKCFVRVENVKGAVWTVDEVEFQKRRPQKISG
# Test: PD-seq (MBP pull-down with sequencing); 20 mM Tris-HCl pH 7.5, 100 mM NaCl, 1.5 mM MgCl2, 0.4 uM protein, 0.1 uM dsDNA library, 30 min, room temperature, amylose pull-down; high values mean tight binding
# Details: protein: recombinant; tags: His6-MBP; chain copies: 2; dsDNA, one strand shown
# Outline: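 Binding is the reads-per-million enrichment of pull-down relative to input, pooled across replicates. For this, 0.4 µM His6-MBP-tagged mouse FoxP3 or FoxP1 fragment lacking the N-terminus, made in E. coli, was incubated with 0.1 µM Klenow-filled double-stranded degenerate DNA library for 30 min at room temperature in Tris pH 7.5 buffer with NaCl and MgCl2. Complexes bound to amylose resin were washed three times before proteinase K released the DNA for PCR barcoding and Illumina sequencing.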
row,Sequence,binding signal
1,GATGATTGTTCTCCCAGCTGATGAATTTGATGTGTCGAGTAAACAAATTTTCCTAATCTTTCTGTTCAAGCGCCATCTAC,1.16 RPM ratio (pull-down/input)
2,GATGATTGTTCTCCCAGCTGATGAATTTGCAGTTTCGAGTAAACAAATTTTCCTAATCTTTCTGTTCAAGCGCCATCTAC,1.02 RPM ratio (pull-down/input)
3,GATGATTGTTCTCCCAGCTGATGAATTCCCCAGGTCGAGTAAACAAATTTTCCTAATCTTTCTGTTCAAGCGCCATCTAC,0.743 RPM ratio (pull-down/input)
4,GATGATTGTTCTCCCAGCTGATGAATTTCTTCTTTCGAGTAAACAAATTTTCCTAATCTTTCTGTTCAAGCGCCATCTAC,1.01 RPM ratio (pull-down/input)
5,GATGATTGTTCTCCCAGCTGATGAATTATTTGCTTCGAGTAAACAAATTTTCCTAATCTTTCTGTTCAAGCGCCATCTAC,1.56 RPM ratio (pull-down/input)
6,GATGATTGTTCTCCCAGCTGATGAATTTTTCGGATCGAGTAAACAAATTTTCCTAATCTTTCTGTTCAAGCGCCATCTAC,0.904 RPM ratio (pull-down/input)
7,GATGATTGTTCTCCCAGCTGATGAATTTTTTGTATCGAGTAAACAAATTTTCCTAATCTTTCTGTTCAAGCGCCATCTAC,1.26 RPM ratio (pull-down/input)
8,GATGATTGTTCTCCCAGCTGATGAATTCCTTTATTCGAGTAAACAAATTTTCCTAATCTTTCTGTTCAAGCGCCATCTAC,0.944 RPM ratio (pull-down/input)
9,GATGATTGTTCTCCCAGCTGATGAATTTGCTCGATCGAGTAAACAAATTTTCCTAATCTTTCTGTTCAAGCGCCATCTAC,0.994 RPM ratio (pull-down/input)
10,GATGATTGTTCTCCCAGCTGATGAATTGTATTGTTCGAGTAAACAAATTTTCCTAATCTTTCTGTTCAAGCGCCATCTAC,2.26 RPM ratio (pull-down/input)
11,GATGATTGTTCTCCCAGCTGATGAATTATTTAAATCGAGTAAACAAATTTTCCTAATCTTTCTGTTCAAGCGCCATCTAC,1.24 RPM ratio (pull-down/input)
12,GATGATTGTTCTCCCAGCTGATGAATTTTGAAAATCGAGTAAACAAATTTTCCTAATCTTTCTGTTCAAGCGCCATCTAC,1.14 RPM ratio (pull-down/input)
13,GATGATTGTTCTCCCAGCTGATGAATTGCGAATATCGAGTAAACAAATTTTCCTAATCTTTCTGTTCAAGCGCCATCTAC,1.17 RPM ratio (pull-down/input)
14,GATGATTGTTCTCCCAGCTGATGAATTTCTTTTGTCGAGTAAACAAATTTTCCTAATCTTTCTGTTCAAGCGCCATCTAC,0.952 RPM ratio (pull-down/input)
15,GATGATTGTTCTCCCAGCTGATGAATTGGTAGGCTCGAGTAAACAAATTTTCCTAATCTTTCTGTTCAAGCGCCATCTAC,0.819 RPM ratio (pull-down/input)
16,GATGATTGTTCTCCCAGCTGATGAATTGGTATTCTCGAGTAAACAAATTTTCCTAATCTTTCTGTTCAAGCGCCATCTAC,1.02 RPM ratio (pull-down/input)

row,Sequence,binding signal
1,GATGATTGTTCTCCCAGCTGATGAATTATAACCCTCGAGTAAACAAATTTTCCTAATCTTTCTGTTCAAGCGCCATCTAC,0.997 RPM ratio (pull-down/input)
2,GATGATTGTTCTCCCAGCTGATGAATTTTTTGTGTCGAGTAAACAAATTTTCCTAATCTTTCTGTTCAAGCGCCATCTAC,1.12 RPM ratio (pull-down/input)
3,GATGATTGTTCTCCCAGCTGATGAATTGGTATTGTCGAGTAAACAAATTTTCCTAATCTTTCTGTTCAAGCGCCATCTAC,2.44 RPM ratio (pull-down/input)
4,GATGATTGTTCTCCCAGCTGATGAATTATCCGATTCGAGTAAACAAATTTTCCTAATCTTTCTGTTCAAGCGCCATCTAC,0.95 RPM ratio (pull-down/input)
5,GATGATTGTTCTCCCAGCTGATGAATTTGTATTCTCGAGTAAACAAATTTTCCTAATCTTTCTGTTCAAGCGCCATCTAC,1.44 RPM ratio (pull-down/input)
6,GATGATTGTTCTCCCAGCTGATGAATTGTATTGATCGAGTAAACAAATTTTCCTAATCTTTCTGTTCAAGCGCCATCTAC,2.22 RPM ratio (pull-down/input)
7,GATGATTGTTCTCCCAGCTGATGAATTTCGCATTTCGAGTAAACAAATTTTCCTAATCTTTCTGTTCAAGCGCCATCTAC,1.28 RPM ratio (pull-down/input)
8,GATGATTGTTCTCCCAGCTGATGAATTCCTGTTGTCGAGTAAACAAATTTTCCTAATCTTTCTGTTCAAGCGCCATCTAC,2.34 RPM ratio (pull-down/input)
9,GATGATTGTTCTCCCAGCTGATGAATTTTTTGTTTCGAGTAAACAAATTTTCCTAATCTTTCTGTTCAAGCGCCATCTAC,1.13 RPM ratio (pull-down/input)
10,GATGATTGTTCTCCCAGCTGATGAATTGTTTGGATCGAGTAAACAAATTTTCCTAATCTTTCTGTTCAAGCGCCATCTAC,1.65 RPM ratio (pull-down/input)
11,GATGATTGTTCTCCCAGCTGATGAATTTGACCGATCGAGTAAACAAATTTTCCTAATCTTTCTGTTCAAGCGCCATCTAC,0.841 RPM ratio (pull-down/input)
12,GATGATTGTTCTCCCAGCTGATGAATTGTTTTTATCGAGTAAACAAATTTTCCTAATCTTTCTGTTCAAGCGCCATCTAC,2.19 RPM ratio (pull-down/input)
13,GATGATTGTTCTCCCAGCTGATGAATTTATTTACTCGAGTAAACAAATTTTCCTAATCTTTCTGTTCAAGCGCCATCTAC,2.5 RPM ratio (pull-down/input)
14,GATGATTGTTCTCCCAGCTGATGAATTTATTTTGTCGAGTAAACAAATTTTCCTAATCTTTCTGTTCAAGCGCCATCTAC,1.62 RPM ratio (pull-down/input)
15,GATGATTGTTCTCCCAGCTGATGAATTGAACTTTTCGAGTAAACAAATTTTCCTAATCTTTCTGTTCAAGCGCCATCTAC,0.887 RPM ratio (pull-down/input)
